Assay outcomes from PubChem.
A549 tox – kills or reduces viability of A549 cells in Nrf2 counter-screen | A549 ARE-Fluc cells, CellTiter-Fluor viability, 18-24 h | Potency, µM (doses to about 46 µM), hits mostly inhibitors | 390,000 tested, 0.16% active | AID 504648
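A549 ARE-Fluc cells in 5% FBS OPTI-MEM, 5000 cells/well, rested 2 h then exposed to compounds in concentration-response for 18-24 h at 37 °C. Viability by CellTiter-Fluor fluorescence (Ex 405/Em 525) after 30 min; luciferase luminescence (BugLite, 15 min, RT) read afterwards.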
ELG1 DNA repair – blocks ELG1-dependent DNA repair in HEK293T cells; HEK293T ELG1-luciferase reporter, luminescence, 16 h; DNA damage induced by 5-fluorouridine; Potency, µM (highest dose often 46.1 µM), actives largely listed as inhibitors; 330,000 tested, 2.3% active; AID 504467; also: nearly all actives have a fitted effect of over 55% in size
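Overnight (16 hr) co-exposure of 2,000 cells/well to 5-fluorouridine and compound at 37 °C preceded detection. Luciferase was quantified via ONE-Glo luminescence; loss of signal denotes inhibition.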
Nrf2 activator – Nrf2 pathway activation | Potency, µM (top dose mostly 46.1 µM), actives largely listed as activators | 410,000 tested, 0.31% active | AREc32 ARE-luciferase reporter (MCF7-derived line), luminescence, 24 h; also: nearly all actives have a fitted effect of over 65% in size
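Cells of the AREc32 ARE-luciferase line are plated in OPTI-MEM containing 5% FBS and left overnight at 37 deg C. Compounds are pinned in, incubation continues 24 hr, and firefly luciferase signal is then measured.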
Nrf2 block – inhibitors of Nrf2 signaling; A549 ARE-Fluc reporter, luciferase luminescence, 18-24 h; AID 504444; Potency, µM (titrated, usually from 46 µM), usual class: inhibitors; 360,000 tested, 2.1% active; also: nearly all actives have a fitted effect of over 60% in size
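Reporter: ARE-Fluc in A549. Exposure: 18-24 h, 37 °C, 5% CO2, 5% FBS OPTI-MEM. Readouts: fluorescent cytotoxicity (CellTiter-Fluor), then luminescent Nrf2 signal after BugLite.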
mIDH1 inhibitor – blocks human mutant IDH1 R132H enzyme. O75874. IDH1-R132H enzyme, NADPH consumption, diaphorase/resazurin fluorescence. Potency, µM (highest dose often 76.6 µM), most hits filed as inhibitors. 390,000 tested, 0.093% active; also: nearly all actives have a fitted effect of over 65% in size
Target sequence (O75874 whole entry R132H, stated change not applied): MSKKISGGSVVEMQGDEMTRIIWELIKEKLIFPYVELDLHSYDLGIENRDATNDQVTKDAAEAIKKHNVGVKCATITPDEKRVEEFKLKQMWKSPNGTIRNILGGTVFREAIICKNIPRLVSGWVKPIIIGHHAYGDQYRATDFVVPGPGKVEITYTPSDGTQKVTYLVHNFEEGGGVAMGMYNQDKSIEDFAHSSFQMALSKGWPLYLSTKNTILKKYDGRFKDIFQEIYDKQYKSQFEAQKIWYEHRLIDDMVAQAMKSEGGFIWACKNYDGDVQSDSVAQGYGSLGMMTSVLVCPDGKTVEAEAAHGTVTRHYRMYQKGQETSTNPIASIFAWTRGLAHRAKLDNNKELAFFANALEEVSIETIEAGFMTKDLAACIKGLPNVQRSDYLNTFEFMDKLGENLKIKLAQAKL
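IDH1-R132H (0.5 ug/mL) preincubated 30 min with compound, then NADPH (0.016 mM) and alpha-KG (2 mM) added; 80 min at RT, pH 7.5. Remaining NADPH coupled via diaphorase/resazurin to fluorescence (540/590 nm); concentration-response curves normalized to no-enzyme control.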
A number is an active result; . = inactive; ? = inconclusive; / = no result given; [ ] = dose if it differs, or a comment. A selection: hits, their analogues and other compounds. The true share with any hit is near 3.8%. Calls follow the shape of the dose curve; as a rule, active = well fitted curve in the direction sought with a large enough effect; inconclusive = small, poorly fitted or top-dose-only effect, or another doubt; inactive = no such curve, though single readings can be large; an effect the other way counts as inactive or inconclusive.

SMILES	A549 tox	ELG1 DNA repair	Nrf2 activator	Nrf2 block	mIDH1 inhibitor
COc1cccc(N2CCN(c3c(C#N)c(C(F)(F)F)nn3C)CC2)c1	.	14.6µM	.	?	.
CSc1nc(N)nc2c1ncn2CC(=O)NCCCc1ccccc1	.	?	.	?	.
CCCN1CNc2c(c(=O)[nH]c(=S)n2CCc2c(Cl)cccc2Cl)C1	.	/	/	.	/
Cc1cc(NC(=O)CCC(=O)N(CC(=O)NCC2CCCO2)c2ccc(C(C)C)cc2)no1 (stereo not drawn)	.	.	.	?	.
COc1ccccc1NC(=O)CSc1nc2sc(C)c(C)c2c(=O)n1C	.	15µM	.	.	.
COc1ccc(/C=N/NC(=O)c2cccnc2)cc1CN1CCN(c2ccc(F)cc2)CC1	.	?	.	.	.
O=C(Cc1ccc(-n2c(=O)c3ccccc3n(Cc3ccc(F)cc3)c2=O)cc1)NCC1CCCO1 (stereo not drawn)	.	10.3µM	.	.	.
CCCCCn1ncc2c3sc(C)cc3n(C)c2c1=O	.	/	/	?	/
CCN(CC)CCN(C(=O)c1ccc2c(c1)CCCC2)c1nc2c(C)cccc2s1	.	.	.	.	.
O=C(Nc1ccc(S(=O)(=O)C(F)F)cc1)c1ccc2c(=O)n3c(nc2c1)CCC3	.	?	.	14.6µM	.
Cc1ccccc1NC(=O)c1ccc(Nc2c([N+](=O)[O-])cc([N+](=O)[O-])c3ccccc23)cc1	.	18.4µM	.	?	.
CN(C1=NC(=O)C(CC(=O)Nc2ccc(Br)cc2)S1)c1ccc(O)cc1 (stereo not drawn)	.	?	.	23µM	.
CC(C)(CC(=O)OCC(=O)Nc1ccccc1F)CC1=NS(=O)(=O)c2ccccc2N1	.	9.2µM	.	?	.
CC(=O)Nc1ccc(SCC(=O)c2cc(C)n(-c3ccccc3)c2C)cc1	.	?	.	?	.
Cc1ccc(Oc2nc3c(c(=O)n(Cc4ccccc4)c(=O)n3C)n2C)cc1C	.	/	.	18µM	.
CC1CCN(C(=O)CNC(=O)c2ccc(Br)o2)CC1	.	?	.	?	.
O=C(Nc1cccc([N+](=O)[O-])c1)c1ccc([N+](=O)[O-])o1	/	/	.	/	.
NC(=O)CSc1ccc2nnc(-c3ccncc3)n2n1	.	/	/	.	/
Cc1ccc2nc3sc(C(=O)Nc4ccc(F)cc4)cc3cc2c1	.	/	.	/	.
COc1ccc(Cl)cc1NC(=O)NCC1CCN(Cc2cc(C)ccc2C)CC1	?	?	.	?	.
COc1cc(CN2CCc3ccccc3C2)ccc1O	.	?	.	7.3µM	.
Cc1csc2c(N3CCC(C(=O)O)CC3)ncnc12	.	?	.	.	.
CN(C(=O)c1ccco1)c1nnc(-c2ccc(F)cc2)s1	.	?	7.1µM	.	.
CCCN(CC1CC1)C(=O)CSc1nnc(-c2cc(-c3cccs3)nc3ccccc23)o1	.	9.2µM	.	?	.
CCn1c(SCC(=O)Nc2nc(-c3ccccc3)cs2)nnc1-c1ccccc1O	.	21µM	.	/	.
SMILES	A549 tox	ELG1 DNA repair	Nrf2 activator	Nrf2 block	mIDH1 inhibitor
COc1ccc(CCNc2nc(-c3ccc(O)cc3)cs2)cc1OC	.	23µM	.	.	.
Cc1nc(-c2ccc(NC(=O)c3ccco3)cc2)cs1	.	?	.	7.3µM	.
O=C(Nc1nc(-c2cccc([N+](=O)[O-])c2)cs1)C(c1ccccc1)c1ccccc1	?	.	.	15µM	.
CCOc1ncccc1C(=O)Nc1ccc(Cl)c(S(=O)(=O)N2CCCC2)c1	.	?	.	18µM	.
Cc1ccc(C(C)C)c2oc(=O)cc(-c3ccc(-c4ccc(C(F)(F)F)cc4)cc3)c12	.	?	.	?	.
COc1ccc(CCNC(=O)CN2C(=O)NC(c3ccccc3)(c3ccccc3)C2=O)cc1	.	25.9µM	.	.	.
COc1ccc(C)cc1NC(=O)CSc1nnc(COc2ccccc2)n1Cc1ccco1	.	18.4µM	.	?	.
O=C(Cn1ncc2c1-c1ccccc1OC2)N1CCN(c2ccccc2)CC1	.	/	.	.	.
CCOc1ccc(NS(=O)(=O)c2ccc(C(=O)N3CCCC(C)C3)cc2)cc1 (stereo not drawn)	.	.	.	7.31µM	.
CCc1ccc(OCc2nc(-c3ccc(OC)cc3)no2)c(Br)c1	.	/	.	/	.
O=C(CC(=O)c1ccccc1)Nc1cc(C(F)(F)F)ccc1Cl	.	.	.	.	.
CCN(CC)S(=O)(=O)c1ccc(C)c(NC(=O)/C=C/c2cccs2)c1	.	16µM	.	?	.
C=CC[C@@H]1C=C[C@H](O/N=C/c2ccc(C(=O)N3[C@H](c4ccc(C)cc4)[C@@H](C)CC[C@H]3C(=O)OC)cc2)[C@@H](CO)O1	/	18.4µM	/	/	/
Cn1cc(P(=O)(c2ccccc2)c2ccccc2)c2ccccc21	.	/	/	.	/
COc1cc(NC(=O)c2noc3c2CC(C(C)(C)C)CC3)cc(OC)c1OC (stereo not drawn)	.	/	.	.	.
CCOC(=O)c1nnn(C(CC)C(=O)Nc2ccc(F)cc2)c1C(=O)OCC (stereo not drawn)	.	/	.	.	.
O=C(CSc1nc(=O)n(Cc2ccco2)c2c1CCC2)Nc1cccc(F)c1	.	/	.	/	.
O=S(=O)(Nc1cccc2ccccc12)c1ccc2ccccc2c1	.	/	/	?	/
CCOc1ccc(NC(=O)Cn2cc(C(=O)c3ccc(OCC)cc3)c(=O)c3cc4c(cc32)OCCO4)cc1	.	/	.	.	.
O=c1c2ccccc2nc(SCc2ccccc2)n1Cc1ccco1	.	?	.	.	.
CCCn1c(=O)c2c(nc3n2CCN3Cc2ccco2)n(C)c1=O	.	?	.	.	.
CCC(=O)Nc1ccc(S(=O)(=O)N2CCC(c3nc4ccccc4[nH]3)CC2)cc1	.	18µM	.	?	.
CCn1c(CCNC(=O)c2cccs2)nnc1SCC(=O)Nc1nc(-c2ccccc2)cs1	.	23µM	.	?	.
CCOc1cc(C#N)c(NC(=O)Cn2nnc(-c3ccc(C)cc3)n2)cc1OCC	.	/	.	.	.
CCOc1cc(C(=O)N2CC(=O)Nc3ccc(F)cc3C2c2ccccc2)cc(OCC)c1OCC (stereo not drawn)	.	/	.	.[9.27 µM]	.
SMILES	A549 tox	ELG1 DNA repair	Nrf2 activator	Nrf2 block	mIDH1 inhibitor
CC(OC(=O)CCCSc1nc2ccccc2s1)C(=O)NC(N)=O (stereo not drawn)	.	.	.	16µM	.
Cc1ccc(S(=O)(=O)Nc2ccccc2N=Cc2ccc([N+](=O)[O-])cc2[N+](=O)[O-])cc1	.	/	14µM	.	.
O=C(CN1c2ccccc2Sc2ccccc21)NNC(=O)Nc1ccc(Cl)cc1	?	.	.	18µM	.
Cc1nc2c(-c3ccccc3)c(C)[nH]n2c(=O)c1Cc1ccccc1	.	?	.	?	.
CC1(C)SC(=S)N(/N=C/c2ccc(O)cc2)C1N(O)C(=O)Nc1ccc([N+](=O)[O-])cc1 (stereo not drawn)	?	.	.	16.4µM	.
O=C(Nc1ccccn1)C1CCN(c2ncnc3c2nc2n3CCCCC2)CC1	.	2.6µM	.	?	.
